Screens deposited in PubChem BioAssay by several laboratories.
ABHD5-PLIN5 inh: inhibitors of human ABHD5-perilipin-5 interaction. Split G. princeps luciferase complementation, luminescence, 4 h. inhibition, % at 4 µM. 0.78% of 360,000 active. AID 602281;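 active = inhibition above the mean inhibition across every tested compound plus 3 SD, cut at about 22% in these data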
Mdm2-MdmX inh: inhibitors of human Mdm2/MdmX interaction; inhibition, % at 8 µM; 3% of 330,000 active; O15151+Q00987; SaOS-2 split-luciferase Mdm2/MdmX complementation, luminescence; AID 485346;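 active = inhibition of at least 50% at 8 µM in the primary screen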
Target sequence (O15151 whole entry, looked up): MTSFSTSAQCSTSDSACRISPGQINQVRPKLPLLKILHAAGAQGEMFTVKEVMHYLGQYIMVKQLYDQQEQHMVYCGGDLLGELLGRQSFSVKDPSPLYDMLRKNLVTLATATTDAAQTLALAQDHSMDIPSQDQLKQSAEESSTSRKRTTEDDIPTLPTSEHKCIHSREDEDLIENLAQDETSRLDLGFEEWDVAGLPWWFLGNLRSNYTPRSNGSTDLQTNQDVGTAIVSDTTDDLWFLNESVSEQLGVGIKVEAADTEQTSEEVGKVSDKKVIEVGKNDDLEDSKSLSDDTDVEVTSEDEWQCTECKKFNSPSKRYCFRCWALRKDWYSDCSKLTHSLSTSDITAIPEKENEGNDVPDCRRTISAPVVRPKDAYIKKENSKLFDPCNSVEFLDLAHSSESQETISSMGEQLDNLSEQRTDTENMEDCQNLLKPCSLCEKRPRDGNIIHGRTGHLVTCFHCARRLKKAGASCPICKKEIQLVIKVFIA
Target sequence (Q00987 whole entry, looked up): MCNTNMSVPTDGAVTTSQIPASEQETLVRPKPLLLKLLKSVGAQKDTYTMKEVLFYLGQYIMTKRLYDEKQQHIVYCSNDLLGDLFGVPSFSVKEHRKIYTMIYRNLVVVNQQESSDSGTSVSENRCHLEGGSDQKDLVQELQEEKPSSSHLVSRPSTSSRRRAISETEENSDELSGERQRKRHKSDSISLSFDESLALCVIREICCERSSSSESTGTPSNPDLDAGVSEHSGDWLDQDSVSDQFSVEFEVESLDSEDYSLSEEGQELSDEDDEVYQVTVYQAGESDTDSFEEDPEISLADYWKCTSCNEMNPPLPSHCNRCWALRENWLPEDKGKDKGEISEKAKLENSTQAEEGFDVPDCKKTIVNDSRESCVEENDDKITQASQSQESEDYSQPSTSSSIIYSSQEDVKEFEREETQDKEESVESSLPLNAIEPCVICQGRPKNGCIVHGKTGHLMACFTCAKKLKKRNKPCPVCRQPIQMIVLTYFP
Peg3 prom inh: Peg3 promoter activity inhibition. HeLa PEG-Prom luciferase reporter, luminescence, overnight. inhibition, % at 20 µM. 1.7% of 360,000 active;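 active = inhibition of at least 50% at 20 µM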
KKLEB cytotox: reduces viability of KKLEB cystic fibrosis airway cells; KKLEB CF airway cells viability, ATPlite luminescence, overnight; active compounds read low; cells stimulated with P. aeruginosa culture filtrate; activity change (cytotoxicity), % at 5 µM; 0.36% of 360,000 active; AID 602141;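 active = corrected activity change at or below -50% at 5 µM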
CF NFkB inh: inhibitors of cystic fibrosis induced NF-kB; KKLEB NF-kB-GFP reporter, PAF-induced, GFP fluorescence overnight; inhibition, % at 5 µM; 0.86% of 360,000 active; AID 588850;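 active = at least 50% inhibition at 5 µM, scaled per plate between neutral and stimulator controls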;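 note: PAF is a Pseudomonas aeruginosa culture filtrate used as stimulus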
HIF-2a block: blocks HIF-2a reporter activity. 786-0 RCC cells HIF-2a reporter, luciferase luminescence, overnight. inhibition, % at 18.8 µM. 0.72% of 360,000 active;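 active = inhibition of the luminescence signal of 40% or more relative to plate controls, in a single-dose primary screen at 18.75 µM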
Mdm2 MdmX conf: confirmation of human Mdm2/MdmX interaction inhibitors; shares compounds with Mdm2-MdmX inh; 55% of 10,000 active; AID 489028; Mdm2-MdmX binding, luminescent assay; inhibition, % at 8 µM; in the data active = inhibition above about 40%
FLuc counter: counter-screen for Mdm2/MdmX inhibitors: full-length luciferase; 77% of 6,200 active; SaOS-2 full-length luciferase counterscreen, luminescence; inhibition, % at 8 µM; shares compounds with Mdm2-MdmX inh; AID 504607;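 active = mean inhibition at 8 µM reaching about 37%, which flags the compound as non-specific, limit read from the data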;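 note: p53-null SaOS-2 cells with luciferase driven by a doxycycline-inducible promoter; compound on cells about two nights before reading with doxycycline added after day one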
Each line names hits and unclear results; the compound was inactive in the other large screens (follow-up assays come after a bar, where shown). Compounds with a hit are over-represented: about 4.6% of the library has one in this group of screens.

CC(=O)Nc1ccc(Nc2cc(C)nc3c(-c4ccc(Cl)cc4)cnn23)cc1	Mdm2-MdmX inh 81 | Mdm2 MdmX conf 87 | FLuc counter 156
Cc1ccc(S(=O)(=O)c2nc(S(=O)(=O)c3ccccc3)sc2N2CCN(CCO)CC2)cc1	Mdm2-MdmX inh 53 | Mdm2 MdmX conf inactive
Cc1ccc(-n2ncc(C(=O)Nc3ccc(Cl)cc3)c2C2CCNCC2)cc1C	Mdm2-MdmX inh 61 | Mdm2 MdmX conf 54 | FLuc counter 77
Cc1nnsc1C(=O)N/N=C/c1ccccc1	none
O=C(O)c1cc2ccccc2c(N=Nc2cccnc2)c1O	Mdm2-MdmX inh 61, Peg3 prom inh 55, HIF-2a block 73 | Mdm2 MdmX conf inactive
COc1ccc(C(CCN2CCCC(C)C2)c2c(OC)cc(OC)c3c(-c4ccccc4)cc(=O)oc23)cc1 (configuration not stated)	Mdm2-MdmX inh 100, Peg3 prom inh 65 | Mdm2 MdmX conf inactive
CC12CC(c3ccccc3O1)N(C(=O)c1ccco1)C(=S)N2c1ccccc1 (configuration not stated)	Mdm2-MdmX inh 63 | Mdm2 MdmX conf inactive
O=C(Nc1cccc(OC(F)(F)F)c1)c1cccc2c(-c3cccnc3)coc12	none (no result: Mdm2-MdmX inh)
CCCCCC1C(=O)C[C@@H]2CCN3C(=O)CCC[C@H]1[C@H]23 (some centres not stated)	none
FC(F)(F)c1cc(C(F)(F)F)c2ccc(N3CCN(c4ncccn4)CC3)nc2n1	Mdm2-MdmX inh 58 | Mdm2 MdmX conf inactive
Cc1ccc(C)c(OCc2cc(C(=O)NC3CCN(Cc4ccccc4)CC3)no2)c1	Mdm2-MdmX inh 53 | Mdm2 MdmX conf inactive
O=C(COC(=O)c1ccccc1[N+](=O)[O-])c1ccc2c(c1)OCO2	Mdm2-MdmX inh 53 | Mdm2 MdmX conf 83 | FLuc counter 148
CN(C)c1ccc(C(=O)/C=C/c2ccco2)cc1	none
N#Cc1ccc(NC(=O)Nc2ccc(Cl)cc2)cc1	Mdm2-MdmX inh 84.8 | Mdm2 MdmX conf 88.4 | FLuc counter 44.7
CC[n+]1ccc(/C=C/c2c[nH]c3ccccc23)cc1	Mdm2-MdmX inh 56 | Mdm2 MdmX conf inactive
Brc1ccccc1-c1nnc2sc(-c3ccc4c(c3)OCCO4)nn12	Mdm2-MdmX inh 51 | Mdm2 MdmX conf 62 | FLuc counter 61
CC1C(=O)C(C)C(c2cccc(Br)c2)NC1c1cccc(Br)c1 (configuration not stated)	none
CCCCN(CCCC)CCNC(=O)c1cn(C)c2ccc(S(=O)(=O)N3CCCC3)cc2c1=O	none
CC(C)C[C@H]1CN(CCCC[C@@H]2CNC(=O)C(=O)N2Cc2ccccc2)C(=O)C(=O)N1CCc1ccccc1	none (no result: Mdm2-MdmX inh, Peg3 prom inh, KKLEB cytotox, CF NFkB inh)
CC(=O)OCC=C1CCC2C3CCC4=CC(=O)CCC4(C)C3C(O)CC12C (configuration not stated)	none (no result: Mdm2-MdmX inh)
COc1ccc2c(c1[N+](=O)[O-])CCC/C2=N/OC(=O)c1cccc2ccccc12	Mdm2-MdmX inh 52 | Mdm2 MdmX conf inactive
C=CCC(C(=O)NC(C)c1ccccc1)C(=O)NC(C)c1ccccc1 (configuration not stated)	none
Cc1cc(C)c2c3c(sc2n1)C(c1cccc(F)c1)C(C#N)=C(N)O3 (configuration not stated)	Mdm2-MdmX inh 79 | Mdm2 MdmX conf inactive
COc1ccc2c(c1)CCC/C2=N/OC(=O)c1ccccc1OC	none
COc1ccc(Cl)cc1NC(=O)c1cccc(-n2cnnn2)c1	none
COc1ccc(-c2cc3ccccc3oc2=O)cc1NC(=S)NC(=O)c1ccc2c(c1)OCCO2	Mdm2-MdmX inh 88 | Mdm2 MdmX conf inactive
N/C(=N\OC(=O)c1ccc2ccccc2c1)c1ccccc1Cl	Mdm2-MdmX inh 100, Peg3 prom inh 81 | Mdm2 MdmX conf 68 | FLuc counter 77
Cc1cccn2c(=O)c3cc(C(=O)NC4CCCC4)c(=N)n(CCCN4CCOCC4)c3nc12	none
Cn1c(NCC(O)c2ccccc2)nc2c1c(=O)n(Cc1ccc(Cl)c(Cl)c1)c(=O)n2C (configuration not stated)	Mdm2-MdmX inh 63, Peg3 prom inh 53 | Mdm2 MdmX conf inactive
CCOc1cccc(C(=O)Nc2cccc(-c3nnc(-c4ccccc4)o3)c2)c1	Mdm2-MdmX inh 51, Peg3 prom inh 76 | Mdm2 MdmX conf inactive
CCCCCCCCN1C(=O)[C@H](CC(=O)NCc2cccc3ccccc23)C[C@@]2(C(=O)OCC)CCCC=C12	none (no result: Mdm2-MdmX inh, Peg3 prom inh, KKLEB cytotox, CF NFkB inh)
COc1cccc(CNC23CC4CC(CC(C4)C2)C3)c1OCc1ccccc1	Mdm2-MdmX inh 52 | Mdm2 MdmX conf 43 | FLuc counter 59
COc1ccc(Nc2ccnc3ccccc23)cc1	Mdm2-MdmX inh 65 | Mdm2 MdmX conf 57 | FLuc counter inactive
COC(=O)c1[nH]c2ccc(Br)cc2c1NC(=O)C(C)N1CCN(C2CCCCC2)CC1 (configuration not stated)	Mdm2-MdmX inh 96 | Mdm2 MdmX conf inactive | FLuc counter inactive
Cc1ccc(C)c(S(=O)(=O)N2CCN(C(=O)CN3C(=O)NC(C)(C)C3=O)CC2)c1	none
CC(C)NC(=O)C1(C)CCN1Cc1cccc(C#N)c1 (configuration not stated)	none (no result: Mdm2-MdmX inh)
Nc1ccc(N=Nc2ccccc2)c2ccccc12	none
COC(=O)c1ccc2nc(NC(=O)C3CCCCC3)sc2c1	none
N#C/C(=C/c1cn(CC(=O)O)c2ccccc12)C(=O)Nc1ccccc1	Mdm2-MdmX inh 51 | Mdm2 MdmX conf inactive
COc1ccccc1C(=O)NNC1=C(C(=O)C(F)(F)F)CCC1	Mdm2-MdmX inh 70 | Mdm2 MdmX conf 58 | FLuc counter 72
Cc1ccc(-c2nnn(CC(=O)N(CC(=O)NC3CCCC3)c3ccc(F)c(Cl)c3)n2)o1	Mdm2-MdmX inh 60 | Mdm2 MdmX conf inactive
COc1ccc(S(=O)(=O)NC(=O)C2(C)CCN2C(=O)C2(c3ccccc3)CCCC2)cc1 (configuration not stated)	none (no result: Mdm2-MdmX inh)
Cc1cc2occ(CC(=O)NCc3cccs3)c2cc1C(C)C	none
CC(=O)N1CCN(C(=O)c2cccc(S(=O)(=O)N3c4ccccc4CC3C)c2)CC1 (configuration not stated)	none
COc1ccc(Br)c(Cn2c(C)c(C(=O)NCc3ccccc3C(F)(F)F)sc2=O)c1	none (no result: Mdm2-MdmX inh)
CCN(CC)CCN(C(=O)CN1C(=O)CCC1=O)c1nc2cc3c(cc2s1)OCO3	none
N/C(Cc1ccc([N+](=O)[O-])cc1)=N\OC(=O)c1cccc(Br)c1	Mdm2-MdmX inh 60.9 | Mdm2 MdmX conf inactive
